Laboratory results published in the supplement of paper PMC10933113.
Structures can show the parent of a compound that is named as a salt. ± gives the uncertainty stated by the source.

What follows are compounds tested on THP-1 (assay: CD86 surface expression induction over DMSO control (% over DMSO); higher = stronger dendritic cell activation). Conditions: exposure time: 24 h.
Description: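 hCLAT-like CD54 and CD86 surface expression on THP1 cells after 24 h exposure at a single concentration (highest non-cytotoxic concentration, or 100-200 µM if not cytotoxic). Flow cytometry (iQue) was run on 5,000 live cells.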

| SMILES | CD86 surface expression induction |
| --- | --- |
| Cc1ccc(N)cc1O [5-Amino-2-methylphenol] (200 µM) | -0.96 ± 6.3 |
| CC(=O)Oc1ccc(C2(c3ccc(OC(C)=O)cc3)C(=O)Nc3ccccc32)cc1 [Oxyphenisatin acetate] (100 µM) | 6.01 ± 7.9 |
| O=C1Nc2ccccc2C1(c1ccc(O)cc1)c1ccc(O)cc1 [Oxyphenisatin] (100 µM) | 3.8 ± 8.1 |
| CC(C)CCCCCCCOC(=O)c1ccc(C(=O)OCCCCCCCC(C)C)c(C(=O)OCCCCCCCC(C)C)c1 [Triisodecyl trimellitate] (163 µM) | -10.7 ± 1.8 |
| CC/C=C\C/C=C\C/C=C\CCCCCCCC(=O)OCC [Ethyl linolenate] (10 µM) | -8.18 ± 6.8 |
| COc1cccc2c1C(=O)c1c(O)c3c(c(O)c1C2=O)C[C@@](O)(C(=O)CO)C[C@@H]3O[C@H]1C[C@H](N)[C@H](O[C@@H]2CCCCO2)[C@H](C)O1 [Pirarubicin*] (10 µM) | 324 ± 3.3 |
| COC(=O)Nc1nc2cc([S+]([O-])c3ccccc3)ccc2[nH]1 (stereo not given) [Oxfendazole] (100 µM) | 13.3 ± 2.3 |
| Cc1cc(C2(c3cc(C)c(O)cc3C)OS(=O)(=O)c3ccccc32)c(C)cc1O [p-Xylenol blue] (200 µM) | 2.3 ± 1.9 |
| CCCCCCCCN [n-Octylamine] (100 µM) | -6.07 ± 0.55 |
| C=CC(=O)OCCCCCCOC(=O)C=C [1,6-Hexanediol diacrylate] (100 µM) | 24.1 ± 16 |
| CC(=O)Oc1ccc(C(c2ccc(OC(C)=O)cc2)c2ccccn2)cc1 [Bisacodyl] (100 µM) | 26.6 ± 55 |
| [Cl][Bi]([Cl])([c]1ccccc1)([c]1ccccc1)[c]1ccccc1 [Triphenylbismuthine dichloride] (10 µM) | 53 ± 6.3 |
| CCN(CC)CCOc1ccc2c(c1)C(=O)c1cc(OCCN(CC)CC)ccc1-2 [Tilorone] (200 µM) | 58 ± 31 |
| O=C(N/N=C/c1ccccc1O)c1ccncc1 [Salinazid] (10 µM) | 7.77 ± 2.8 |
| C/C=C/C=C/C=O [2,4-Hexadienal] (200 µM) | 4.48 ± 7.5 |
| C/C=C1\C(=O)C[C@H]2[C@@H]3CCC4=CC(=O)CC[C@]4(C)[C@H]3CC[C@]12C [Guggulsterone Z] (100 µM) | -9.87 ± 7.2 |
| CCOC(=O)CCC(=O)OCC [Diethyl butanedioate] (200 µM) | -4.2 ± 3.3 |
| O=C(Oc1ccccc1)c1cccc(C(=O)Oc2ccccc2)c1 [Diphenyl isophthalate] (200 µM) | 1.84 ± 5.6 |
| Oc1c(Br)cc(Br)c2cccnc12 [Broxyquinoline] (100 µM) | 57.8 ± 75 |
| COP(=O)(O)OP(=O)(O)OC [Dimethyl dihydrogen diphosphate] (200 µM) | -3.42 ± 3.5 |

| SMILES | CD86 surface expression induction |
| --- | --- |
| C=CCOC(Cn1ccnc1)c1ccc(Cl)cc1Cl (stereo not given) [Imazalil sulfate] (100 µM) | 16.4 ± 4.3 |
| CC(C)c1ccc2cc(C(C)C)ccc2c1 [2,6-Diisopropylnaphthalene] (200 µM) | 18.9 ± 22 |
| CC(C)c1ccc2oc3nc(N)c(C(=O)O)cc3c(=O)c2c1 [Amlexanox] (100 µM) | 8.56 ± 19 |
| Nc1ccc2cc3ccccc3cc2c1 [2-Aminoanthracene] (200 µM) | -10.7 ± 9.7 |
| CC(C)(C)c1cc(O)ccc1O [tert-Butylhydroquinone] (100 µM) | 66.8 ± 57 |
| Oc1ccc(/C=C/c2cc(O)cc(O)c2)cc1 [Resveratrol] (100 µM) | -3.05 ± 3.9 |
| O=C(O)c1cc(O)c2ccccc2c1O [1,4-dihydroxy-2-naphthoic acid*] (10 µM) | 290 ± 51 |
| c1ccc(CCNc2nc(-c3ccccc3)cs2)cc1 [Fanetizole] (200 µM) | -6.54 ± 1.4 |
| c1ccc2[nH]c(-c3cscn3)nc2c1 [Thiabendazole] (100 µM) | 6.44 ± 20 |
| S=C(NC1CCCCC1)NC1CCCCC1 [N,N'-Dicyclohexylthiourea] (10 µM) | -17.9 ± 4.5 |
| Oc1c(I)cc(Cl)c2cccnc12 [Clioquinol] (100 µM) | 64.9 ± 88 |
| C/C=C/C=C/CCCCCCCO [Codlelure] (200 µM) | -13 ± 6 |
| CCCCCCCC/C=C\CCCCCCCC(=O)N(C)CC(=O)O [Oleyl sarcosine] (100 µM) | -14.4 ± 36 |
| N=C(N)NN=C(/C=C/c1ccc([N+](=O)[O-])o1)/C=C/c1ccc([N+](=O)[O-])o1 [Nitrovin] (10 µM) | 88.4 ± 21 |
| Cc1ccc(O)c2ncccc12 [Tiliquinol] (10 µM) | 43.2 ± 60 |
| CC(C)=CCC/C(C)=C\CO [(2Z)-3,7-Dimethylocta-2,6-dien-1-ol] (200 µM) | 6.83 ± 19 |
| Cc1occc1S [2-Methyl-3-furanthiol] (200 µM) | 33 ± 9.3 |
| COc1cc(/C=C2\CCC/C(=C\c3ccc(O)c(OC)c3)C2=O)ccc1O [Cyclovalone] (10 µM) | -7.37 ± 5.9 |
| Sc1nc2ccccc2s1 [2-Mercaptobenzothiazole] (100 µM) | -1.26 ± 3.2 |
| Cc1c(C)n(CCN(C)C)c2ccc(C(=O)OCCN(C)C)cc12 [Amindocate] (100 µM) | 1.11 ± 2.2 |
